From PubChem BioAssay (NCI)
About 83,000 compounds went through this panel and 20% of them were active in at least one assay; those are over-represented in the sample as a whole.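 48-hour exposure, single concentration, 96-well plates; percent growth endpoint where 0 means no net growth. Active: below 10.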 Values without a mark were called inactive. Activity calls are given as the source filed them.

Assays:
Assay in all cases: NCI-60 one-dose screen, 48 h (100 = growth as untreated, 0 = no growth, -100 = all killed)
K-562 leukemia = conditions: 10 µM unless noted
MALME-3M melanoma = conditions: 10 µM unless noted
MDA-MB-231 breast = conditions: 10 µM unless noted
RXF 393 renal = conditions: 10 µM unless noted
SF-268 CNS = conditions: 10 µM unless noted
SF-295 CNS = conditions: 10 µM unless noted
SF-539 CNS = conditions: 10 µM unless noted
UACC-257 melanoma = conditions: 10 µM unless noted
M14 melanoma = conditions: 10 µM unless noted
HCT-15 colon = conditions: 10 µM unless noted
HT29 colon = conditions: 10 µM unless noted
SNB-19 CNS = conditions: 10 µM unless noted
U251 CNS = conditions: 10 µM unless noted
PC-3 prostate = conditions: 10 µM unless noted
UACC-62 melanoma = conditions: 10 µM unless noted
LOX IMVI melanoma = conditions: 10 µM unless noted
SK-MEL-2 melanoma = conditions: 10 µM unless noted
SNB-75 CNS = conditions: 10 µM unless noted
SK-MEL-5 melanoma = conditions: 10 µM unless noted
SK-MEL-28 melanoma = conditions: 10 µM

With `c1ccc2c(c1)oc1cc3sccc3nc12` the growth (K-562 leukemia) was 98.1%, the growth (MALME-3M melanoma) was 102% and the growth (MDA-MB-231 breast) was 101%. It also gave a growth (RXF 393 renal) of 109%, a growth (SF-268 CNS) of 97.5% and a growth (SF-295 CNS) of 108%. For the same molecule, the growth (SF-539 CNS) was 98.8%, the growth (UACC-257 melanoma) was 104% and the growth (M14 melanoma) was 94.7%. It also gave a growth (HCT-15 colon) of 99.5%, a growth (HT29 colon) of 106% and a growth (SNB-19 CNS) of 98.3%. The growth (U251 CNS) was 92%, the growth (PC-3 prostate) was 93.4% and the growth (UACC-62 melanoma) was 94.2%. It also gave a growth (LOX IMVI melanoma) of 96.8% and a growth (SK-MEL-2 melanoma) of 95.3%.

In the case of `CNCCNc1nc2ccccc2c2c(=O)c3cc(OC)ccc3sc12`, the growth (K-562 leukemia) is reported as -34% (active), the growth (MALME-3M melanoma) is reported as 67.1% and the growth (MDA-MB-231 breast) is reported as 1.79% (active). For the same molecule, the growth (RXF 393 renal) was 42.4%, the growth (SF-268 CNS) was 38.7% and the growth (SF-295 CNS) was 87.3%. The growth (SF-539 CNS) was 60%, the growth (UACC-257 melanoma) was 73.1% and the growth (M14 melanoma) was -62.5% (active). For the same molecule, the growth (HCT-15 colon) was -31.8% (active), the growth (HT29 colon) was -33.3% (active) and the growth (SNB-75 CNS) was 43.1%. The growth (U251 CNS) was -19.6% (active), the growth (PC-3 prostate) was 14% and the growth (SK-MEL-5 melanoma) was 76.4%. For the same molecule, the growth (UACC-62 melanoma) was 7.43% (active), the growth (LOX IMVI melanoma) was -87.8% (active) and the growth (SK-MEL-28 melanoma) was 74.6%. It also gave a growth (SK-MEL-2 melanoma) of 75.2%.

For `O=C(CN1C=NC2C(N3CCOCC3)=NC=NC21)c1ccc(Br)cc1` (stereo not given), the growth (K-562 leukemia) was 106%, the growth (MALME-3M melanoma) was 104% and the growth (MDA-MB-231 breast) was 105%. The growth (RXF 393 renal) was 103%, the growth (SF-268 CNS) was 98.9% and the growth (SF-295 CNS) was 97.9%. The growth (SF-539 CNS) was 100%, the growth (UACC-257 melanoma) was 105% and the growth (M14 melanoma) was 107%. It also gave a growth (HCT-15 colon) of 101%, a growth (HT29 colon) of 107% and a growth (SNB-19 CNS) of 97.2%. For the same molecule, the growth (U251 CNS) was 99.8%, the growth (PC-3 prostate) was 95.5% and the growth (UACC-62 melanoma) was 93.1%. It also gave a growth (LOX IMVI melanoma) of 97.3%, a growth (SK-MEL-28 melanoma) of 111% and a growth (SK-MEL-2 melanoma) of 94.4%.

In the case of `CCCSC1=NC2C(N(CC)C(=O)N2CC)N1/N=C/C=C/c1ccccc1[N+](=O)[O-]` (stereo not given), the growth (K-562 leukemia) is reported as 8.86% (active), the growth (MALME-3M melanoma) is reported as 74.3% and the growth (MDA-MB-231 breast) is reported as 22.6%. The growth (RXF 393 renal) was 0.465% (active), the growth (SF-268 CNS) was 48.1% and the growth (SF-295 CNS) was 12.9%. For the same molecule, the growth (SF-539 CNS) was -11.9% (active), the growth (UACC-257 melanoma) was 70.8% and the growth (M14 melanoma) was 1.77% (active). The growth (HCT-15 colon) was 16.1%, the growth (HT29 colon) was 9.1% (active) and the growth (SNB-19 CNS) was 29.6%. For the same molecule, the growth (U251 CNS) was 21.7%, the growth (PC-3 prostate) was 24.9% and the growth (UACC-62 melanoma) was 36.6%. For the same molecule, the growth (LOX IMVI melanoma) was 37.7%, the growth (SK-MEL-28 melanoma) was 63.5% and the growth (SK-MEL-2 melanoma) was 48.6%.

For `COc1ccc(/C=C2\NC(=O)NC2=O)cc1O`, the growth (K-562 leukemia) was 106%, the growth (MALME-3M melanoma) was 105% and the growth (MDA-MB-231 breast) was 114%. It also gave a growth (RXF 393 renal) of 111%, a growth (SF-268 CNS) of 106% and a growth (SF-295 CNS) of 94.2%. The growth (SF-539 CNS) was 106%, the growth (UACC-257 melanoma) was 99.4% and the growth (M14 melanoma) was 89.8%. It also gave a growth (HCT-15 colon) of 99%, a growth (HT29 colon) of 107% and a growth (SNB-75 CNS) of 105%. It also gave a growth (U251 CNS) of 99.2%, a growth (PC-3 prostate) of 101% and a growth (SK-MEL-5 melanoma) of 102%. For the same molecule, the growth (UACC-62 melanoma) was 103%, the growth (SK-MEL-28 melanoma) was 104% and the growth (SK-MEL-2 melanoma) was 115%.

In the case of `O=C(Nc1ccc(F)cc1F)c1cc(I)ccc1O`, the growth (K-562 leukemia) is reported as 9.06% (active), the growth (MALME-3M melanoma) is reported as -17.6% (active) and the growth (MDA-MB-231 breast) is reported as 35.2%. For the same molecule, the growth (RXF 393 renal) was -1.12% (active), the growth (SF-268 CNS) was 16.1% and the growth (SF-295 CNS) was 1.39% (active). The growth (SF-539 CNS) was 13.3%, the growth (UACC-257 melanoma) was -9.13% (active) and the growth (M14 melanoma) was 16.7%. The growth (HCT-15 colon) was 15.9%, the growth (HT29 colon) was 76.6% and the growth (SNB-75 CNS) was -2.44% (active). The growth (U251 CNS) was 4.06% (active), the growth (PC-3 prostate) was 5.01% (active) and the growth (UACC-62 melanoma) was 9.89% (active). The growth (LOX IMVI melanoma) was 13.4%, the growth (SK-MEL-28 melanoma) was 23.8% and the growth (SK-MEL-2 melanoma) was -15.8% (active).

For `NC(=O)CSc1nc(-c2ccc(F)cc2)cc(-c2ccco2)n1`, the growth (K-562 leukemia) was 103%, the growth (MALME-3M melanoma) was 110% and the growth (MDA-MB-231 breast) was 98.3%. It also gave a growth (RXF 393 renal) of 118%, a growth (SF-268 CNS) of 104% and a growth (SF-295 CNS) of 102%. The growth (SF-539 CNS) was 110%, the growth (UACC-257 melanoma) was 109% and the growth (M14 melanoma) was 98%. It also gave a growth (HCT-15 colon) of 107%, a growth (SNB-75 CNS) of 99.2% and a growth (SNB-19 CNS) of 106%. For the same molecule, the growth (U251 CNS) was 99.2%, the growth (PC-3 prostate) was 89.1% and the growth (SK-MEL-5 melanoma) was 103%. The growth (UACC-62 melanoma) was 95.4%, the growth (LOX IMVI melanoma) was 96.4% and the growth (SK-MEL-28 melanoma) was 115%. For the same molecule, the growth (SK-MEL-2 melanoma) was 101%.

Molecule `COc1cc(/C=C/C(=O)c2ccc(Cl)cc2)cc(CN2CCCCC2)c1O` has a growth (K-562 leukemia) of 70.4%, a growth (MALME-3M melanoma) of 82.2% and a growth (MDA-MB-231 breast) of 83.2%. It also gave a growth (RXF 393 renal) of 97.6%, a growth (SF-268 CNS) of 91.1% and a growth (SF-295 CNS) of 97.9%. For the same molecule, the growth (SF-539 CNS) was 92.1%, the growth (UACC-257 melanoma) was 92.3% and the growth (M14 melanoma) was 91.4%. For the same molecule, the growth (HCT-15 colon) was 69.8%, the growth (HT29 colon) was 19.4% and the growth (SNB-75 CNS) was 70.9%. It also gave a growth (U251 CNS) of 74.6%, a growth (PC-3 prostate) of 90.6% and a growth (SK-MEL-5 melanoma) of 90.7%. The growth (UACC-62 melanoma) was 87.4%, the growth (LOX IMVI melanoma) was 87.4% and the growth (SK-MEL-2 melanoma) was 108%.
